Records with an inconclusive call do not appear. Calls of active or inactive are those of the source. Calls come from the whole dose curve; as a rule, active = well fitted inhibition curve with a large enough effect in the repeat runs; inconclusive = weak or mixed curves; inactive = flat fitted curve, though single readings scatter.
% is set by controls: 0 for no effect and ±100 for the full control effect; potency is the fitted concentration of half-maximal effect.

Cytochrome P450 2D6 (Homo sapiens), sequence (P10635 whole entry, looked up): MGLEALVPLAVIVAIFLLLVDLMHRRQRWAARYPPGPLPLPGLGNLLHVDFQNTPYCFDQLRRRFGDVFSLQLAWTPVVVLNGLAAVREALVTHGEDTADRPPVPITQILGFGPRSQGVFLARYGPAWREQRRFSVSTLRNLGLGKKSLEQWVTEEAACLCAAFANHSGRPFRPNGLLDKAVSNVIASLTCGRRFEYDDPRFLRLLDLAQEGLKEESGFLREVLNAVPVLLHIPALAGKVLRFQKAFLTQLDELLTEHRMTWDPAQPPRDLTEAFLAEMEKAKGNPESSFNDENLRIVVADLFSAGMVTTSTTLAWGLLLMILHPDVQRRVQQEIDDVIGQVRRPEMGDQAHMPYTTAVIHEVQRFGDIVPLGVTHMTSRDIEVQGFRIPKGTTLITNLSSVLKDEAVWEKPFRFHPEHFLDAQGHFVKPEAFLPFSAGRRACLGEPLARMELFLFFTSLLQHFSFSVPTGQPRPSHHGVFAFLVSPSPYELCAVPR

This test addresses Cytochrome P450 2D6 (Homo sapiens) (UniProt P10635). Kind of test: Cytochrome P450 family 2 subfamily D member 6 (CYP2D6) small molecule antagonists: luciferase biochemical (cell-free) qHTS assay (AID 1645840). Note: nearly all actives have a fitted effect of over 55% in size. The settings on record: P450-Glo CYP2D6 enzyme, luciferin luminescence, 1 h; series mostly up to 57.4 µM; activity change, negative = inhibition: at the top concentration. On the procedure: National Center for Advancing Translational Sciences [NCATS] Assay Overview: Cytochrome P450 (CYP) enzymes are membrane-bound hemeproteins that play a key role in metabolism of drugs and xenobiotics. Assaying the effect of chemicals on CYP isozymes is useful to minimize the adverse drug reactions and toxicities in drug development process. Chemical compounds were tested for their effect on CYP enzyme activities by using P450-Glo (TM) screening systems (Promega Corporation, Madison, WI). These systems provide a luminescent method containing proluciferin substrates and are converted to luciferin products by CYP isozymes. The luciferin products formed are detected with a luciferin detection reagent, and the amount of light produced is proportional to CYP activity. P450-Glo (TM) CYP2D6 screening system (Catalog. No. V9890) was used to detect the compounds that interfere in CYP2D6 activity.
Assay Protocol Summary: Two ul of enzyme-substrate mix was dispensed into medium binding white/solid 1536-well plates (Greiner Bio-One North America Inc., Monroe, NC) using a Flying Reagent Dispenser (FRD, Aurora Discovery, San Diego, CA). […] The assay plates were incubated at room temperature for 10 min. Then 2 ul of NADPH regeneration solution was added to each well of the assay plates using an FRD and incubated at room temperature for 1 h. The reaction was stopped by adding 4 ul of detection reagent using an FRD and after 20 min incubation at room temperature, the luminescence signal was measured using a ViewLux plate reader (Perkin Elmer, Shelton, CT). Data were expressed as relative luminescence units.
In general terms: Quantitative high-throughput screening tests each substance at several concentrations.
As for `Cc1ccccc1CNC(=O)CCCn1c(=O)c2cccn2c2ccccc21`, the Potency was 6.74 µM (active). As to `Cc1ccc(C)c(Nc2nc3nonc3nc2Nc2cccc(C)c2C)c1`, the Potency was 10.7 µM (active). Regarding `O=C(NCc1ccco1)c1ccc2c(c1)N(Cc1cccc(Cl)c1)C(=O)c1ccccc1S2=O` (stereo not given), the Potency is 1.2 µM (active). Turning to `COc1ccc(CCNc2nc(SCc3ccccc3Cl)nc3ccccc23)cc1OC`, the Potency is 0.756 µM (active). Consider `CCn1cc(/C=C(\NC(=O)c2ccc(C)cc2)C(=O)NCCCn2ccnc2)c2ccccc21`, for which the Potency was 0.169 µM (active). In the case of `CCOc1ccc(CNC(=O)Cn2c(=O)c3cccn3c3ccc(F)cc32)cc1`, the “activity change, negative = inhibition” value is 10.6% (inactive). For the molecule `Cc1[nH]n2c(=O)cc(-c3ccccc3Cl)nc2c1-c1ccccc1`, the Potency is 16.9 µM (active).

Turning to `Cc1ccc2nc(NC(=O)CSc3nccn3Cc3ccccc3)sc2c1`, the Potency was 8.49 µM (active). Regarding `COc1ccc(CNC(=O)Nc2ccc3c(c2)N(C)C(=O)c2ccccc2S3)cc1OC`, the Potency is 9.52 µM (active). `COc1ccc(NC(=O)CSc2nc(-c3cccs3)cc(C(F)(F)F)n2)cc1OC`: the “activity change, negative = inhibition” value is 9.56% (inactive).

As to `Cc1cccc(Cn2c(SCc3ccc(C(=O)N4CCC(C)CC4)cc3)nc3ccncc32)c1`, the Potency was 4.77 µM (active). Consider `COc1ccccc1CNC(=O)CCC1N=C2c3ccccc3N=C(SCC(=O)NCCc3ccc(OC)c(OC)c3)N2C1=O` (stereo not given), for which the “activity change, negative = inhibition” value was -18.7% (inactive). As for `CC(CCC(=O)O)C1CC[C@H]2C3[C@H](O)C[C@@H]4C[C@H](O)CCC4(C)[C@H]3C[C@H](O)C12C` (stereo not given in full), the “activity change, negative = inhibition” value was -0.4% (inactive).

Regarding `Cc1onc(-c2ccccc2Cl)c1C(=O)Cl`, the “activity change, negative = inhibition” value was 16.8% (inactive).

In the case of `COc1ccc(CNC(=O)Cn2c(SCC(=O)Nc3ccc(C)c(C)c3)nc3ccccc32)cc1`, the “activity change, negative = inhibition” value is 0.948% (inactive). Consider `CC(=O)c1ccc(N2CCN(c3ncnc4c3cnn4C)CC2)cc1`, for which the “activity change, negative = inhibition” value was -1.82% (inactive). With `Cc1ccc(S(=O)(=O)N[C@@H]2CCCC[C@H]2O)cc1`, the “activity change, negative = inhibition” value is 6.25% (inactive). For `N[C@@H]1CCCCN(c2c(F)cc3c(=O)c(C(=O)O)cn(C4CC4)c3c2Cl)C1`, the “activity change, negative = inhibition” value was -0.9% (inactive). Same read-out and setting: to `COc1ccc(C(=O)Oc2ccc(C(c3c(C)[nH][nH]c3=O)c3c(C)[nH][nH]c3=O)cc2OC)cc1` belongs 14.3% (inactive).

With `OCC=Cc1ccccc1`, the “activity change, negative = inhibition” value was 1.72% (inactive). `OCCOCCOCCOCCOCCN1CCN(C(c2ccc(Cl)cc2)c2ccc(Cl)cc2)CC1`: the Potency is 8.49 µM (active). As to `COc1ccc(C(Nc2ccccn2)c2ccc3ccc(C)nc3c2O)cc1C` (stereo not given), the Potency is 21.3 µM (active). Regarding `CN(C)S(=O)(=O)c1ccc(S(=O)(=O)N(Cc2ccccc2Cl)C[C@@H]2CCCO2)cc1`, the “activity change, negative = inhibition” value is -9.51% (inactive). As to `CCCCCCCCC=CCCCCCCCC(=O)NCCOC(=O)CC(C(=O)O)S(=O)(=O)O` (stereo not given), the Potency was 13.5 µM (active). Consider `COC(=O)c1c(-c2ccc(Cl)cc2)noc1N1CCN(c2ccccc2OC)CC1`, for which the “activity change, negative = inhibition” value is 2% (inactive). Consider `CC(NC(=O)C(=O)Nc1c2c(nn1-c1ccccc1)CSC2)c1ccccc1` (stereo not given), for which the “activity change, negative = inhibition” value is 22.1% (inactive). As for `CC(C)(C)c1ccc(S(=O)(=O)c2cnc(SCC(=O)Nc3ccc(F)c(Cl)c3)[nH]c2=O)cc1`, the Potency was 16.9 µM (active). Consider `COc1ccc(CNC(=O)C2CCCN(c3nnc(C)c4c(C)n(-c5ccc(C)cc5)nc34)C2)cc1` (stereo not given), for which the Potency was 19 µM (active).

As to `COc1ccc(-c2nc(SCC(=O)Nc3ccc4c(c3)OCO4)c(-c3ccc(OC)cc3)[nH]2)cc1`, the Potency was 5.35 µM (active). `CCC(Sc1nc2ccccc2c2nc(CCn3cncc3C)nn12)C(=O)Nc1cccc(OC)c1` (stereo not given): the Potency is 12 µM (active). With `CCc1ccc(OCCn2c(C3CC(=O)N(Cc4ccc(F)cc4)C3)nc3ccccc32)cc1` (stereo not given), the Potency is 3.01 µM (active). In the case of `Nc1ccn(C2O[C@H](CO)[C@@H](O)[C@@H]2O)c(=O)n1` (stereo not given in full), the “activity change, negative = inhibition” value is -0.0783% (inactive). On to `OC[C@@H](O)C(O)[C@@H](O)CO` (stereo not given in full), for which the “activity change, negative = inhibition” value was 11% (inactive).

As to `COc1cc(C(=O)NC(c2ccc(Cl)cc2)c2cc(Cl)c3cccnc3c2O)cc(OC)c1OC` (stereo not given), the “activity change, negative = inhibition” value was 7.14% (inactive).

On to `CC1=C(C(=O)Nc2cccc(CN)c2)C(c2ccccc2Cl)N=C(Nc2nc3ccccc3o2)N1` (stereo not given), for which the Potency is 3.38 µM (active). With `CCOC(=O)c1sc(NC(=O)c2c(-c3ccccc3)c(-c3ccccc3)nn(C)c2=O)nc1C`, the “activity change, negative = inhibition” value was -16.4% (inactive). Take `Cc1cncn1CCc1nc2c3ccccc3nc(SCC(=O)Nc3cccc(Cl)c3)n2n1`: the Potency is 0.674 µM (active). For the molecule `C[C@@H]1C[C@H]2[C@@H]3C[C@H](F)C4=CC(=O)C=C[C@]4(C)[C@@]3(F)[C@@H](O)C[C@]2(C)[C@@]1(O)C(=O)COC(=O)C(C)(C)C`, the “activity change, negative = inhibition” value is -8.99% (inactive). As for `Cc1oc(-c2cccc(Cl)c2)nc1Cn1c(SCc2ccccc2F)nc2ccncc21`, the Potency was 4.77 µM (active). Take `O=c1c2c(on1Cc1ccccc1)CCNCC2`: the “activity change, negative = inhibition” value is -10.2% (inactive).
